PubChem BioAssay
Calls of active or inactive are those of the source.

Legend:
[1] = binders of probe aFSTL3 on microarray, primary screen, stem cell growth factor project, biochemical, small-molecule microarray, fluorescence 635/667 (AID 1064); settings: higher = more signal;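 further: measures binding of the biotinylated anti-FSTL3 antibody to printed compounds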
[2] = binders from COS7 lysate, DM2A8 probe, primary screen, torsin A project, cell lysate, small-molecule microarray, fluorescence 635/667 (AID 1065); settings: higher = more signal, COS7 lysate expressing mutant human TOR1A
[3] = binders of probe aFGF2 on microarray, primary screen, stem cell growth factor project, biochemical, small-molecule microarray, fluorescence 635/667 (AID 1067); settings: higher = more signal;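 further: measures binding of biotinylated aFGF2 protein to printed compounds on slides; z-score merges feature fluorescence and signal-to-noise across triplicate slides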
[4] = binders of probe aFGF10 on microarray, primary screen, stem cell growth factor project, biochemical, small-molecule microarray, fluorescence 635/667 (AID 1071); settings: higher = more signal;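 further: score merges 667 nm spot intensity and signal to noise from triplicate slides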
[5] = biological target: Neurogenic locus notch homolog protein 2 (Homo sapiens) (UniProt Q04721); assay: Notch2 binders on small-molecule microarrays, primary screen, biochemical, small-molecule microarray, 635 nm fluorescence, stem cell growth factors (AID 1073); settings: Notch2 binding, higher = more signal
[6] = biological target: Pro-neuregulin-1, membrane-bound isoform (Homo sapiens) (UniProt Q02297); assay: NRG1 binders on small-molecule microarrays, primary screen, psychiatric disease protein project, biochemical, small-molecule microarray, fluorescence 635/667 (AID 1075); settings: NRG1 binding, 635 nm fluorescence, higher = more signal;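 further: score combines 667 nm spot fluorescence with signal to noise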
Chain of Pro-neuregulin-1, membrane-bound isoform (Homo sapiens) (Q02297 whole entry, looked up, the tested form may be a part, canonical isoform): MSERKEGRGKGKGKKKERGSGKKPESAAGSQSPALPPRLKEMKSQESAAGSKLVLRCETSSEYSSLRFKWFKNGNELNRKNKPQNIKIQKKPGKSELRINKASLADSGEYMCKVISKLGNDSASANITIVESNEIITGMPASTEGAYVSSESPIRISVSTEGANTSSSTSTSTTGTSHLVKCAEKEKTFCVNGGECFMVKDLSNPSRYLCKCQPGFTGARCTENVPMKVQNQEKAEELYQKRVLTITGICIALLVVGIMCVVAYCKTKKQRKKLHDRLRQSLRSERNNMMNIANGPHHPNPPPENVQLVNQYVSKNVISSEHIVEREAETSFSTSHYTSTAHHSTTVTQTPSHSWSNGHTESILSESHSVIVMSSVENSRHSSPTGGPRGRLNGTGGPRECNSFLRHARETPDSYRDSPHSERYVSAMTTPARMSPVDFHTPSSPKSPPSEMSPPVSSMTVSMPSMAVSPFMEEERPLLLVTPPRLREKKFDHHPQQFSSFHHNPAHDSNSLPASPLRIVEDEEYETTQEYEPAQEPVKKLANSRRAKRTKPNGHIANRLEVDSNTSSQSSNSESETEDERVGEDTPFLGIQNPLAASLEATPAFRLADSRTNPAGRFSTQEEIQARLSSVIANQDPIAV

[7] = system: Neuregulin-1 EGF-like domain; assay: binders of neuregulin-1 EGF-like domain, primary screen, biochemical, small-molecule microarray, 635 nm fluorescence (AID 1081); settings: small-molecule microarray binding, higher = more signal;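 further: binding of the protein to compounds printed on small-molecule microarray slides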
[8] = FRG1 promoter luciferase signal modulators, primary screen, FRG1 inhibition for FSHD, cell-based, C2C12 myotubes, firefly/Renilla luciferase, luminescence (AID 1084); settings: higher = more signal, called active from +8 up or from −8 down
[9] = binders of probe aFST on microarray, primary screen, stem cell growth factor project, biochemical, small-molecule microarray, fluorescence 635/667 (AID 1086); settings: higher = more signal;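 further: score merges 667 nm fluorescence with signal-to-noise of each printed compound spot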
[10] = binders of probe aHhip on microarray, primary screen, stem cell growth factor project, biochemical, small-molecule microarray, fluorescence 635/667 (AID 1087); settings: higher = more signal;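 further: score merges spot fluorescence at 667nm with spot signal to noise ratio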
[11] = system: PRMT1 (protein arginine N-methyltransferase 1); assay: PRMT1 binders on small-molecule microarrays, primary screen, biochemical, small-molecule microarray, 635 nm fluorescence (AID 1088); settings: small-molecule microarray binding, higher = more signal;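 further: binding of Prmt1 protein to compounds spotted on small-molecule microarray slides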
[12] = yeast growth modulation, basal conditions, primary screen, YJM789 clinical isolate, OD600, 24 h (AID 1089);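 further: growth of clinical yeast isolate S. cerevisiae YJM 789 seeded 1000 cells per well; test concentration not given here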; settings: S. cerevisiae YJM789 growth, higher = more signal, called active from +8 up or from −8 down
[13] = fission yeast growth modulation, primary screen, strain 972, OD600, 24 h, no modulator (AID 1090);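 further: basal condition with compound alone and no growth modifier present; test concentration not given here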; settings: S. pombe 972 growth, higher = more signal, called active from +8 up or from −8 down
[14] = S. cerevisiae growth modulation with rapamycin, primary screen, strain BY4716, OD600, 96 h (AID 1091); settings: higher = more signal, called active from +8 up or from −8 down; further: test concentration not given here
[15] = biological target: Torsin-1A-interacting protein 2 (Homo sapiens) (UniProt Q8NFQ8); assay: LULL1 binders on small-molecule microarray, primary screen, cell lysate, human LULL1 lysate, 635/667 nm fluorescence (AID 1092); settings: hLULL1 lysate binding, 635 nm fluorescence, higher = more signal;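 further: probe is lysate of COS7 cells overexpressing human LULL1; score merges per-feature 667 nm fluorescence with signal-to-noise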
Chain of Torsin-1A-interacting protein 2 (Homo sapiens) (Q8NFQ8 whole entry, looked up): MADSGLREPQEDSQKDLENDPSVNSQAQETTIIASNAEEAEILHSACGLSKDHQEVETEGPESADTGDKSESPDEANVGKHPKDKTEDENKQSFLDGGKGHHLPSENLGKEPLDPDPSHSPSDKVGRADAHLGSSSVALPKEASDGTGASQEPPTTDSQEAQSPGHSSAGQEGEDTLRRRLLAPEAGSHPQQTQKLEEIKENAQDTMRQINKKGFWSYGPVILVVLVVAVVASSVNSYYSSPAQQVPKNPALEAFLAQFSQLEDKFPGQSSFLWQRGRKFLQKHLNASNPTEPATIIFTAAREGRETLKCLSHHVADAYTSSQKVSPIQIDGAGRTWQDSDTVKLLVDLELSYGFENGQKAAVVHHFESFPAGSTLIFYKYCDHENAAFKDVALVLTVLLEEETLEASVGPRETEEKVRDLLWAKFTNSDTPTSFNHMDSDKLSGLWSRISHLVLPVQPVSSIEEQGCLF

[16] = E. coli growth modulation, two-sided OD650, primary screen, E. coli filamentation project, strain DRC41, 24 h (AID 1093); settings: OD650, 24 h, higher = more signal, called active from +8 up or from −8 down;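 further: MC1000 strain lacking acrAB efflux and sulA so SOS filamentation is blocked; test concentration not given here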
[17] = small-molecule microarray binders of probe aLefty2, primary screen, biochemical, biotinylated probe, 635/667 nm fluorescence (AID 1094); settings: higher = more signal;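 further: score merges spot fluorescence near 667 nm with spot signal-to-noise ratio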
[18] = system: Noggin (protein binding on small-molecule microarray); assay: Noggin binders on small-molecule microarray, primary screen, biochemical, 635/667 nm fluorescence (AID 1095); settings: 635 nm fluorescence, higher = more signal;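 further: score merges 667 nm feature fluorescence with signal to noise over triplicate slides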
[19] = biological target: Neurogenic locus notch homolog protein 3 (Homo sapiens) (UniProt Q9UM47); assay: NOTCH3 binders on small-molecule microarray, primary screen, biochemical, 635/667 nm fluorescence (AID 1096); settings: NOTCH3 binding, 635 nm fluorescence, higher = more signal
Chain of Neurogenic locus notch homolog protein 3 (Homo sapiens) (Q9UM47 whole entry, looked up): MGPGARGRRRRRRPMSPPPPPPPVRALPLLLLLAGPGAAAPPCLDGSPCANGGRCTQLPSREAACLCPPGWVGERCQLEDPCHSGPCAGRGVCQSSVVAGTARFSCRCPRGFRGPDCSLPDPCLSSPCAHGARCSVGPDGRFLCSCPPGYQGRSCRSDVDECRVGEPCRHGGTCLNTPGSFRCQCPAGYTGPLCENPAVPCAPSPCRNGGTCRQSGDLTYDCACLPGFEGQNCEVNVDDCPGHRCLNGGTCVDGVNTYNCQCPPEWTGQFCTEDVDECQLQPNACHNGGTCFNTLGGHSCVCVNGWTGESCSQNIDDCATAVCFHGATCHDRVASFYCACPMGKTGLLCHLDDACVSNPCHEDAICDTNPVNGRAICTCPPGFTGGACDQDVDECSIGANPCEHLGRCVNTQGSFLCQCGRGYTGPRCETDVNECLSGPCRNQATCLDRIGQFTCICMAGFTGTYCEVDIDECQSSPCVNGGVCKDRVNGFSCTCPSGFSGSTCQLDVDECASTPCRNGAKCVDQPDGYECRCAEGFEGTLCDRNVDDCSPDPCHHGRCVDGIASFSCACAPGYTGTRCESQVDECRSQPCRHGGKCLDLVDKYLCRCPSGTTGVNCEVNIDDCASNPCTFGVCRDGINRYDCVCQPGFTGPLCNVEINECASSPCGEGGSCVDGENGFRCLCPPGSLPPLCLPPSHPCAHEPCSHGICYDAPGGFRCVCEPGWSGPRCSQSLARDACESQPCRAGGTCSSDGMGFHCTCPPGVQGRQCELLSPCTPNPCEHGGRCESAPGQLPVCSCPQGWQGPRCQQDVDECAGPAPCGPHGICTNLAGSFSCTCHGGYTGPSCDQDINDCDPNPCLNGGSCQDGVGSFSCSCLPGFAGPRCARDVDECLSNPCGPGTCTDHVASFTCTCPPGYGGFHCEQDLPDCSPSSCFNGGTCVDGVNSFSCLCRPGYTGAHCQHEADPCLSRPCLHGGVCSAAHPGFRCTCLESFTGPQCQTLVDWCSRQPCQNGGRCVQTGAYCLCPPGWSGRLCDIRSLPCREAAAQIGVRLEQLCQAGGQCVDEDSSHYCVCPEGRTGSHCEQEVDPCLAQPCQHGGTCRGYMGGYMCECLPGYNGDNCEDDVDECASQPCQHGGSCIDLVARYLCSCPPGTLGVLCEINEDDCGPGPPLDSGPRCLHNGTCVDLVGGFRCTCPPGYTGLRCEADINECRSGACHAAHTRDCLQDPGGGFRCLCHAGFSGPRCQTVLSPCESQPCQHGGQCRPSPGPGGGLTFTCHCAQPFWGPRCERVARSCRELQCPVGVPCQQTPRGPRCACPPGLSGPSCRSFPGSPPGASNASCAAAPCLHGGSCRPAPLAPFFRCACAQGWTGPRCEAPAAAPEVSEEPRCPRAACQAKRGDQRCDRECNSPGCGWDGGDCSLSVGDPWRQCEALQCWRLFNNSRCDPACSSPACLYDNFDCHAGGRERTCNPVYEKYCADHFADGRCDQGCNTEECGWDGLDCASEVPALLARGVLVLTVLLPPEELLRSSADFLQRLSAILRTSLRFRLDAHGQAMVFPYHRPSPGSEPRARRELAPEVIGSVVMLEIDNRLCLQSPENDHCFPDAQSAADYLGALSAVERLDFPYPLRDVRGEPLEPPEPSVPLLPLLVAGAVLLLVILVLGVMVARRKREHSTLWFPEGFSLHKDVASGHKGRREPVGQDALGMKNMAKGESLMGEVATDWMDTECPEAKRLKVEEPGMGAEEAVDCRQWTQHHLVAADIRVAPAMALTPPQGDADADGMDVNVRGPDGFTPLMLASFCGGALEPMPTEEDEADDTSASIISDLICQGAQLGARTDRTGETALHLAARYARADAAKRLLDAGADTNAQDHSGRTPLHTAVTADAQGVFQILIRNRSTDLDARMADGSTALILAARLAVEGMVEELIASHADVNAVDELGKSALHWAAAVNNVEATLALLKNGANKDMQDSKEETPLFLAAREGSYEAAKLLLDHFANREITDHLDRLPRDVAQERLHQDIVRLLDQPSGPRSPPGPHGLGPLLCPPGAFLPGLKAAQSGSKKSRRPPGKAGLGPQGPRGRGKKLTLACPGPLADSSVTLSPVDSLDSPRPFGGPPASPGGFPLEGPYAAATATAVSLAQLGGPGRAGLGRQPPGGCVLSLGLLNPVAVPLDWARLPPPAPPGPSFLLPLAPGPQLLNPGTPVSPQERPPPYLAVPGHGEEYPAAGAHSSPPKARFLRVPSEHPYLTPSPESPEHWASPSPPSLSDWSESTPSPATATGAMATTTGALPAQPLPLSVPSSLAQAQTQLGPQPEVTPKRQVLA

[20] = small-molecule microarray binders of probe aEGFR, primary screen, biochemical, biotinylated probe, 635/667 nm fluorescence (AID 1097); settings: higher = more signal;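 further: probe is a biotinylated anti-EGFR antibody binding compounds printed on slides; score combines fluorescence near 667 nm and signal to noise of each spot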

SMILES	composite z-score [1]	composite z-score [2]	composite z-score [3]	composite z-score [4]	composite z-score [5]	composite z-score [6]	composite z-score [7]	z-score [8]	composite z-score [9]	composite z-score [10]	composite z-score [11]	z-score [12]	z-score [13]	z-score [14]	composite z-score [15]	z-score [16]	composite z-score [17]	composite z-score [18]	composite z-score [19]	composite z-score [20]
COC(=O)[C@@]1(Cc2ccccc2)[C@H]2c3cc(C(=O)N(C)C)n(CCc4c[nH]c5ccc(O)cc45)c3C[C@H]2CN1C(=O)c1ccccc1	0.808	-0.0685	0.0518	0.188	0.832	-0.198	1.29	0.688 (inactive)	1.21	-0.191	0.937	-1.09 (inactive)	1.25 (inactive)	0.405 (inactive)	3.11	0.488 (inactive)	0.583	0.626	0.751	-0.0234
O=C1OCCC=C[C@H]2OC34C=CCN(Cn5nnc6ccccc65)C(=O)[C@H]3N(CCO)C(=O)[C@@H]4C12 (stereo not given in full)	-0.254	-0.4	-0.219	-0.308	-1.06	0.0802	1.13	0.684 (inactive)	-0.8	-0.226	-0.312	-0.352 (inactive)	0.785 (inactive)	-0.422 (inactive)	-0.316	2.26 (inactive)	-0.135	-1.26	-0.491	-0.345
COC(=O)[C@@]1(Cc2ccc(OC)cc2)[C@H]2c3cc(C(=O)N4CCCC4)n(CCSCCO)c3C[C@H]2CN1C(=O)c1ccccc1	0.32	-0.399	0.46	0.651	1.69	1.86	1.4	-0.15 (inactive)	1.3	0.455	0.416	0.786 (inactive)	1.72 (inactive)	1.25 (inactive)	3.38	-0.647 (inactive)	0.172	-0.492	0.671	0.157
C=C(C)[C@@H]1CC=C(C(O)C2C=CC3C(=O)NC(=O)C3N2Nc2ccc(Cl)cc2Cl)CC1 (stereo not given in full)	0.917	0.403	0.0095	0.117	1.42	1.35	0.953	1.3 (inactive)	1.2	-0.0645	0.794	-9.03 (active)	-5.22 (inactive)	3.45 (inactive)	2.91	-2.91 (inactive)	0.325	-0.821	1.06	0.0044
C=C(CCCC)C(=O)CC[C@@H](OC(C)=O)c1ccc(CO)o1	-0.327	0.349	-0.0729	0.726	-0.426	-0.306	-0.0318	0.514 (inactive)	0.911	0.0505	1.54	-4.06 (inactive)	-15.4 (active)	-2.36 (inactive)	-0.0891	0.246 (inactive)	-0.241	1.52	0.582	-0.162
COCC(=C=CC[C@H](O)c1cccc(OCCO)c1)CCO	-0.44	-0.625	-0.0347	0.242	-0.137	1.12	0.711	1.02 (inactive)	0.235	-0.0645	1.47	-0.45 (inactive)	-0.19 (inactive)	-0.55 (inactive)	2.12	0.0234 (inactive)	-0.185	0.69	0.898	-0.112
CCCC=C(CCC)[C@@H](NC(=O)OCC(C)C)c1ccccc1	1.28	-0.122	0.685	0.444	1.33	-0.111	0.762	2.06 (inactive)	2.06	0.152	0.934	0.69 (inactive)	-0.623 (inactive)	1.94 (inactive)	2.01	-1.68 (inactive)	0.678	1.11	1.12	0.548
COC(=O)[C@@]1(Cc2ccc(F)cc2)[C@H]2c3cc(C(=O)N(C)C)n(Cc4ccc(C)o4)c3C[C@H]2CN1C(=O)c1ccccc1	2.58	3.31	0.62	0.0793	0.0386	1.8	1.13	0.626 (inactive)	2.31	0.683	0.323	-0.319 (inactive)	-7.9 (inactive)	0.792 (inactive)	3.05	-0.386 (inactive)	1.26	-0.386	-0.124	0.763
C=CCOC(=O)[C@H]1[C@@H]2C(=O)O[C@@H](c3ccccc3)[C@@H](c3ccccc3)N2[C@@H](c2ccc(OCCOC(=O)[C@H]3C[C@H]4C(=O)N[C@@H](CCCCN(C)C)C(=O)N4[C@H]3c3cccc(OCCO)c3)cc2)[C@]12C(=O)Nc1ccc(I)cc12	-0.756	0.67	-0.0659	0.527	0.914	0.605	1.3	0.0721 (inactive)	0.405	-0.179	1.54	1.71 (inactive)	-1.05 (inactive)	1.71 (inactive)	2.84	-1.36 (inactive)	-0.129	1.67	1.06	-0.15
C=C(C(=O)CC[C@H](OC(C)=O)c1ccccc1OCCO)C(C)C	-0.214	-1.03	-0.0985	0.317	-0.926	-0.49	-0.862	-4.37 (inactive)	-0.327	0.0854	0.316	-25 (active)	-20.2 (active)	-4.35 (inactive)	-0.808	0.43 (inactive)	-0.232	0.657	0.0937	-0.188
CN(C)CCCC[C@@H]1NC(=O)[C@H]2C[C@@H](C(=O)NCCCCCN)[C@@H](c3cccc(OCCO)c3)N2C1=O	1.88	2.19	0.269	0.558	1.12	2.28	1.3	-0.0269 (inactive)	1.75	1.16	1.54	-0.717 (inactive)	-5.79 (inactive)	-0.503 (inactive)	2.26	1.04 (inactive)	0.801	1.38	0.339	0.374
COc1ccc([Si](C)(C)[C@H]2[C@H](CC(=O)N3CCC[C@H]3CO)O[C@@]3(C(=O)N(Cc4cccc(N5CCOC5=O)c4)c4ccccc43)[C@@H]2C)cc1	-0.308	0.358	-0.042	0.141	0.143	0.662	0.876	-3.92 (inactive)	0.548	-0.169	1.55	-1.53 (inactive)	0.239 (inactive)	-1.71 (inactive)	1.02	1.78 (inactive)	-0.23	1.28	1.11	-0.0271
CCOC(=O)C1=CC[C@@H](c2ccccc2)N(S(=O)(=O)c2ccc(C)cc2)[C@H]1c1ccc(CC)cc1	0.114	-0.0251	-0.0056	0.421	1.4	0.863	1.06	-3.16 (inactive)	0.762	-0.0618	1.27	0.891 (inactive)	1.94 (inactive)	2.17 (inactive)	2.02	-0.315 (inactive)	0.05	-0.503	0.716	0.279
COC(=O)c1c(CC[C@@H](CO)NC(=O)N[C@@H](Cc2ccccc2)Cn2cc(-c3ccccn3)nn2)oc(C(=O)N2CCOCC2)c1C(=O)OC	-0.39	-0.451	-0.0348	0.218	0.303	-0.0149	0.734	0.183 (inactive)	0.128	-0.356	0.278	0.503 (inactive)	0.82 (inactive)	-0.593 (inactive)	0.843	-0.613 (inactive)	-0.124	0.227	0.495	-0.183
C#CCN(C/C=C/c1ccccc1)[C@H](CO)c1ccccc1	-0.565	0.484	-0.182	-0.254	0.261	-0.516	-0.0706	-0.786 (inactive)	0.288	0.0156	-0.019	-3.99 (inactive)	-21.4 (active)	-1.64 (inactive)	0.0638	0.408 (inactive)	-0.319	1.12	0.39	-0.215
CCOC(=O)C1=CC[C@@H](c2ccc(C(F)(F)F)cc2)N(S(=O)(=O)c2ccc(C)cc2)[C@H]1c1ccccc1	0.371	1.4	0.0917	0.599	1.38	1.3	1.25	-0.364 (inactive)	1.04	-0.0296	1.49	-0.641 (inactive)	-0.482 (inactive)	0.363 (inactive)	2.92	-0.617 (inactive)	0.285	0.496	1.05	0.208
COC(=O)[C@]1(Cc2ccccc2)N=C(c2ccc(OCCCO)cc2)O[C@@H]1c1ccccc1N=[N+]=[N-]	-0.186	0.179	-0.0268	-0.13	0.473	0.314	0.764	4.51 (inactive)	0.551	0.0373	1.52	-0.701 (inactive)	-1.01 (inactive)	24.6 (active)	1.82	-0.604 (inactive)	-0.0389	1.15	0.58	-0.0987
[N-]=[N+]=NCc1ccccc1[C@@H]1OC(c2ccc(OCCCO)cc2)=N[C@]1(CCS(=O)(=O)c1ccccc1)C(=O)N1CCCCC1	0.0217	-0.267	0.0714	0.398	1.66	2.13	1.28	-0.0344 (inactive)	1.69	-0.26	1.56	-0.238 (inactive)	0.454 (inactive)	1.44 (inactive)	2.94	0.622 (inactive)	0.0563	0.36	1.02	0.208
CC(C)(C)OC(=O)CC[C@]1(C(N)=O)N=C(c2ccc(OCCCO)cc2)O[C@H]1c1ccccc1	1.05	1.16	0.0466	0.27	1.53	2.53	1.07	-0.578 (inactive)	0.994	0.294	0.735	0.519 (inactive)	0.256 (inactive)	0.793 (inactive)	3.74	0.152 (inactive)	0.423	0.115	0.89	0.372
[N-]=[N+]=Nc1ccccc1C[C@]1(C(=O)NCC(O)CO)N=C(c2ccc(OCCCO)cc2)O[C@H]1c1ccccc1 (stereo not given in full)	0.451	0.533	-0.0328	0.0717	0.641	1.93	0.867	-0.666 (inactive)	1.56	-0.0391	0.909	1.25 (inactive)	0.0558 (inactive)	0.568 (inactive)	2.2	0.291 (inactive)	0.322	-0.5	0.394	-0.0826
